In all, about 5,500 compounds went through this assay and about 2,000 (36%) were called active. Not shown: some 18% with an inconclusive outcome. No stated cut-off is given here; in the data, active means normalized growth mostly below about 0.91 (no sharp cut-off); inconclusive means no clear call, values can overlap the other calls; inactive means mostly above about 0.92. The list shows a part of the results.
Test: chemical genetic growth profiling, strain panel (AID 1159580);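 further: tested at 20 µM; growth read once vehicle control cultures reached saturation at 30 °C; 1 = growth at the plate median or of vehicle wells; lower values mean less growth of the strain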
Conditions: S. cerevisiae deletion strains, growth OD

Measured: normalized growth

C[N+](C)(C)CCOC(=O)CBr
active: locus YDR150W, strain NUM1, active compounds read low 1.06 [resistant]
inactive: locus YDR363W, strain ESC2, active compounds read low 1.05 | locus YER002W, strain NOP16, active compounds read low 1 | locus YGR078C, strain PAC10, active compounds read low 1.02 | locus YMR263W, strain SAP30, active compounds read low 1.01 | locus YNL153C, strain GIM3, active compounds read low 1.07 | locus YNL175C, strain NOP13, active compounds read low 1.02 | locus YNL197C, strain WHI3, active compounds read low 0.985 | locus YNL224C, strain SQS1, active compounds read low 1.01 | locus YOR083W, strain WHI5 (second series), active compounds read low 1.05 | locus YPL241C, strain CIN2, active compounds read low 1.01

— PubChem BioAssay AID1159580 (chemical genetic matrix, 2015)
